Pol iota inh: inhibitors of human DNA polymerase iota; Potency, µM (highest dose often 115 µM), for inactives: top-dose activity, negative = inhibition, actives largely listed as inhibitors; Q9UNA4; 390,000 tested, 1% active; Pol iota fluorescent replication assay, 10 min; AID 588590
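Pol iota at 10 nM preincubated 15 min with compounds at room temperature; reaction started with fluorescent substrate, 50 nM final. Fluorescence read kinetically at 0 and 10 min; buffer-only wells as negative control.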
Pol eta inh: DNA polymerase eta (human) inhibition. Q9Y253. recombinant Pol eta, fluorescent DNA replication assay. Potency, µM (titrated, usually from 114 µM), without a hit: at the highest dose activity change, negative = inhibition, hits mostly inhibitors. 390,000 tested, 1.2% active; note: % is set by controls: 0 for no effect and ±100 for the full control effect
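Pol eta (10 nM) was preincubated with compounds for 15 min at room temperature, after which fluorescent replication substrate (50 nM final) was added to start the reaction. Fluorescence was read kinetically at 0 and 10 min.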
WRN inhibitor: inhibitors of human WRN helicase | WRN helicase unwinding, fluorescent forked duplex, kinetic | Potency, µM (doses to about 114 µM), for the others: at the highest dose activity change, negative = inhibition, hits mostly inhibitors | 360,000 tested, 0.46% active | AID 651768; note: % is set by controls: 0 for no effect and ±100 for the full control effect; nearly all actives have a fitted effect of over 55% in size
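Primary qHTS, 1536-well format. 20 nM WRN + compound, 15 min RT; start with 100 nM forked fluorophore/quencher duplex, 2 mM ATP (final); kinetic read ex 525/em 598 nm.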
FEN1 inhibitor: human FEN1 inhibition; 390,000 tested, 0.35% active; AID 588795; Recombinant FEN1 flap cleavage, fluorescence, 15 min; Potency, µM (highest dose often 114 µM), without a hit: at the top dose activity change, negative = inhibition, actives largely listed as inhibitors; P39748; note: % is set by controls: 0 for no effect and ±100 for the full control effect; nearly all actives have a fitted effect of over 65% in size
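Reaction started by adding substrate (50 nM final) to 10 nM enzyme after 15 min room-temperature compound preincubation. Reads at 0 and 15 min, with data normalized and fitted to a four-parameter Hill equation.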
Pol kappa inh: DNA polymerase kappa (human) inhibition | Potency, µM (titrated, usually from 107 µM), for the others: at the top dose activity, negative = inhibition, usual class: inhibitors | 400,000 tested, 0.53% active | purified Pol kappa, fluorescent DNA synthesis assay, 10 min | AID 588579 | Q9UBT6; note: % is set by controls: 0 for no effect and ±100 for the full control effect
Target sequence (Q9UBT6 whole entry, looked up): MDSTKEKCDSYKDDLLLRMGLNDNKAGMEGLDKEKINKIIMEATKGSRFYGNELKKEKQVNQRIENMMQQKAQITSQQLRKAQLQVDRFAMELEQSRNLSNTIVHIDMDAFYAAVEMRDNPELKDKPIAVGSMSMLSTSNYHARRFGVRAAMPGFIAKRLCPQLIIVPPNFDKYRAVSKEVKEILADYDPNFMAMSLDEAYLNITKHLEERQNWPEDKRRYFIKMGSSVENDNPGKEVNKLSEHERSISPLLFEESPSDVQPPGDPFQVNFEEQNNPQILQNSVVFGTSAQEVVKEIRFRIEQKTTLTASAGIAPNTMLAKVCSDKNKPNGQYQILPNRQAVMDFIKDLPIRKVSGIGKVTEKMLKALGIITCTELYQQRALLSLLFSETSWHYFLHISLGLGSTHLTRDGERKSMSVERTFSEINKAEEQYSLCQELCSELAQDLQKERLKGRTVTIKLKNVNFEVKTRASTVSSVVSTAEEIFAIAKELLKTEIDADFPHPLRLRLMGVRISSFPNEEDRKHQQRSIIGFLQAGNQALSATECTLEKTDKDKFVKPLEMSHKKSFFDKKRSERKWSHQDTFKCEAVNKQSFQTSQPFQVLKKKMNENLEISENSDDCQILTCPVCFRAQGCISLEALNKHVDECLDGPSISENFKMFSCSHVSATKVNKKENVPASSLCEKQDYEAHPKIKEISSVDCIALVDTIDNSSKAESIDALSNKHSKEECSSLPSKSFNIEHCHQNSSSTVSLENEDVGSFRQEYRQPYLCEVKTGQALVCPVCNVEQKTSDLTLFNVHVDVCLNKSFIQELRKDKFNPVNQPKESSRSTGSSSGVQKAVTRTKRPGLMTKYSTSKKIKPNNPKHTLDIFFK
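Kinetic fluorescence readout at 0 and 10 min followed reaction start with substrate at 50 nM final. Beforehand, enzyme (10 nM Pol kappa) stood 15 min with compound at room temperature; buffer-only wells were negative controls.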
POLB inh: inhibitors of human DNA polymerase beta. P06746. Pol beta primer extension/strand displacement, fluorescence kinetic. Potency, µM (top dose mostly 114 µM), inactives show at the top dose activity change, negative = inhibition, hits mostly inhibitors. 340,000 tested, 1.3% active. AID 485314; note: % is set by controls: 0 for no effect and ±100 for the full control effect
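Pol beta (10 nM) was preincubated with compound for 15 min at room temperature. The reaction was then started with 50 nM substrate and read immediately and after a further 10 min at room temperature.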
The depositor's hits bear a star; [ ] = dose if it differs, or a comment. In the library only some 2.4% were active in any assay of this set; here they are far more common. Calls come from the whole dose curve; as a rule, active = well fitted curve in the direction sought with a large enough effect; inconclusive = small, poorly fitted or top-dose-only effect, or another doubt; inactive = no such curve, though single readings can be large; an effect the other way counts as inactive or inconclusive. Potency is the fitted concentration of half-maximal effect.

Screening CCOc1ccc(NC(=S)NC(=O)/C=C/c2ccco2)cc1 returned Pol iota inh 117%, Pol eta inh 3%, WRN inhibitor -10%, FEN1 inhibitor -1%, Pol kappa inh 2% and POLB inh -17%.
Screening O=C(Cc1cccc2ccccc12)N/N=C/c1ccc(OC(=O)/C=C/c2ccco2)cc1 returned Pol iota inh inconclusive, Pol eta inh inconclusive, WRN inhibitor -5%[57.1 µM], FEN1 inhibitor -10%, Pol kappa inh inconclusive and POLB inh 10µM*.
Screening CCCCCCn1c(=O)[nH]c2nc3cc(N)ccc3nc2c1=O returned Pol iota inh 27%, Pol eta inh -23%, WRN inhibitor -32%[57.1 µM], FEN1 inhibitor -1%, Pol kappa inh -16% and POLB inh 10µM*.
For CCCN(CCC)C(=O)Cn1c(=O)n(-c2ccc(CC)cc2)c(=O)c2ccc(C(=O)NCCc3ccccc3)cc21 the results were Pol iota inh inconclusive, Pol eta inh -5%, FEN1 inhibitor -9%, Pol kappa inh -1% and POLB inh -2%.
Screening CC(=O)N(O)c1ccc(/C=C2\C=Cc3ccccc32)cc1 returned Pol iota inh 12%, FEN1 inhibitor -19% and Pol kappa inh -5%.
COc1ccc(C(=O)n2nc(-c3ccco3)nc2N)cc1 was read as Pol iota inh 16%, Pol eta inh -4%, WRN inhibitor 1%, FEN1 inhibitor 4%, Pol kappa inh 1% and POLB inh 25µM*.
`COC(=O)c1ccc(CSc2c(C(C)C)cnc3c2c(=O)n(C)c(=O)n3C)cc1` gave Pol iota inh -12%, Pol eta inh -26%, FEN1 inhibitor 11%, Pol kappa inh -8%[60.1 µM] and POLB inh 0%.
`C=CCOc1c(/C=N\NC(N)=O)cccc1OC` gave Pol iota inh inconclusive, Pol eta inh -2%, WRN inhibitor 6%, FEN1 inhibitor 14%, Pol kappa inh -1% and POLB inh 47%.
For CNc1ccc(Br)cc(C(=O)/C=C/c2ccc(OC)cc2OC)c1=O the results were Pol iota inh 11µM*, Pol eta inh 45µM*, WRN inhibitor inconclusive, FEN1 inhibitor inconclusive, Pol kappa inh inconclusive and POLB inh inconclusive.
Screening CC(=O)Oc1cc(C)c(OC(C)=O)c2ccccc12 returned Pol kappa inh -3%[60.1 µM].
`O=c1/c(=C\c2cc([N+](=O)[O-])cc([N+](=O)[O-])c2O)sc2nc3ccccc3n12` gave Pol iota inh inconclusive, Pol eta inh inconclusive, WRN inhibitor 35µM*, FEN1 inhibitor 56µM*, Pol kappa inh inconclusive and POLB inh 18µM*.
`CCN(CC)c1ccc(/C=C2\SC(N)=NC2=O)cc1` gave Pol iota inh 16%, Pol eta inh -14%, WRN inhibitor 6%, FEN1 inhibitor 15%, Pol kappa inh -4% and POLB inh 5%.
O=C(O)c1ccc(N2C(=O)c3cccc4cccc(c34)C2=O)cc1 was read as Pol iota inh 74%, Pol eta inh -16%, WRN inhibitor -13%, FEN1 inhibitor -2%, Pol kappa inh -4% and POLB inh -1%.
COc1ccc(O)c(/C=N/NC(=O)c2ccc(OCc3cccc(Br)c3)cc2)c1 was read as Pol iota inh inconclusive, Pol eta inh -10%, WRN inhibitor -6%, FEN1 inhibitor 3%, Pol kappa inh -9% and POLB inh 16µM*.
COc1ccc(NC(=O)CSc2nc(O)cc(=O)n2C)cc1 was read as Pol iota inh inconclusive, Pol eta inh -1%, WRN inhibitor inconclusive, FEN1 inhibitor inconclusive, Pol kappa inh inconclusive and POLB inh 0%.
`O=c1c2cc(F)ccc2sn1-c1ccccc1` gave Pol iota inh -13%, Pol eta inh -5%, WRN inhibitor -5%, FEN1 inhibitor 79µM* and Pol kappa inh -6%.
For Cc1cc2c(c(=O)n1-c1ccccc1)C1O[C@](c3ccsc3)(Cc3ccccc31)O2 the results were POLB inh 5µM*.
CCOC(=O)c1c(C)oc2nc(C)nc(NCCCN3CCN(c4ccccc4)CC3)c12 was read as Pol iota inh -18%, Pol eta inh -12%, FEN1 inhibitor 0%, Pol kappa inh 7% and POLB inh 0%.
Screening CC(C)Oc1ccc(CNC(=O)C(C)n2ccc3cc(S(=O)(=O)N4CCCCCC4)ccc32)cc1 (configuration not stated) returned Pol iota inh 4%, Pol eta inh -19%, FEN1 inhibitor -15%, Pol kappa inh -5% and POLB inh 30%.
For COc1cc(OC)c(OC)cc1/C=N/NC(=O)c1cc(-c2cccn2C)n[nH]1 the results were Pol iota inh 18%, Pol eta inh -7%, WRN inhibitor 6%, FEN1 inhibitor 3%, Pol kappa inh -14% and POLB inh -3%.
CC(=O)Nc1ccc(NC(=O)CC2Nc3cccc4cccc(c34)NC2=O)cc1 (configuration not stated) was read as Pol iota inh inconclusive, Pol eta inh inconclusive, WRN inhibitor -3%, FEN1 inhibitor -6%, Pol kappa inh -5% and POLB inh 9%.
`COc1ccc(NS(=O)(=O)c2cccc(C(=O)NN=Cc3cc(Br)c(O)c(Br)c3)c2)cc1` gave Pol iota inh 16µM*, Pol eta inh 45µM*, WRN inhibitor inconclusive, FEN1 inhibitor inconclusive and Pol kappa inh inconclusive.
`COc1ccc(Cn2c3nc4ccccc4nc3c3c(=O)n(Cc4ccco4)c(C)nc32)cc1` gave POLB inh 10µM*.
`COc1ccc(CNC(=O)C2CCCN(c3nnc(C)c4c(C)n(-c5ccc(C)cc5)nc34)C2)cc1` (configuration not stated) gave Pol iota inh 38%, Pol eta inh inconclusive, FEN1 inhibitor 7%, Pol kappa inh -4% and POLB inh -19%.
COc1ccc(NC(=O)c2cc3ccccc3cc2OC)cc1OC was read as Pol iota inh -21%, Pol eta inh -12%, WRN inhibitor -6%, FEN1 inhibitor -26%, Pol kappa inh -14% and POLB inh 29%.
CCN(CC)C(=O)COC(=O)c1cc(-c2ccc(OC)cc2)nc2ccccc12 was read as Pol iota inh -4%, Pol eta inh 0%, WRN inhibitor -7%[57.1 µM], FEN1 inhibitor inconclusive, Pol kappa inh -14% and POLB inh 25%.
Screening CN1C2CCC1/C(=C\c1ccc(F)cc1)C(=O)/C2=C/c1ccc(F)cc1 returned Pol iota inh 11%, Pol eta inh -5%, WRN inhibitor 1%, FEN1 inhibitor -5%, Pol kappa inh 0% and POLB inh -1%.
